# In PMC7862700, “An all-to-all approach to the identification of sequence-specific readers for epigenetic DNA modifications on cytosine”:
# Columns and labels:
# Experiment in all cases: DAPPL (digital affinity profiling via proximity ligation, sequencing); 10 mM Tris-HCl pH 7.5, 50 mM NaCl, 1 mM DTT, 4% glycerol, room temperature, 30 min; GST-TFs on glutathione beads, 16-mer random dsDNA library, 0.1% formaldehyde crosslink after washing; high values mean tight binding
# FLI1 = biological target: T1, FLI1 (Homo sapiens, UniProt Q01543 1-452); conditions: protein: recombinant; tags: N-terminal GST; dsDNA, one strand shown
# T1 sequence: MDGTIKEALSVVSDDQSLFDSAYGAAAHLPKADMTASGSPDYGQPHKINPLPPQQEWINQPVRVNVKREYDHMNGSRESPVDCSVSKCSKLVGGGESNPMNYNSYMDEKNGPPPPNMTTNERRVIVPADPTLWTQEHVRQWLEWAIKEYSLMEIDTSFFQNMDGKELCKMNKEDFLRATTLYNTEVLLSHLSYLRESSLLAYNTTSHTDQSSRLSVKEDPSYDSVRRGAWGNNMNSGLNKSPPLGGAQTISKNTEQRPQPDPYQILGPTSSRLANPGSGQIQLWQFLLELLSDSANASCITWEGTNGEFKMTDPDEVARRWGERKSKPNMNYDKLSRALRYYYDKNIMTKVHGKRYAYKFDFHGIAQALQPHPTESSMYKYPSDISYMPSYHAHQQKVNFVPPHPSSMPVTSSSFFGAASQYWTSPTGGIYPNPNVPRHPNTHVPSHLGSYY
# In short: (§1)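 In yeast, human transcription factors were expressed with a GST fusion, then pulled down on glutathione beads and given DNA barcodes. Pooled with a tag-only sample, they were exposed to 200 nmole of a 16-mer random double-stranded DNA library (Tris/NaCl/DTT/glycerol buffer, room temperature, 30 min), washed, crosslinked with 0.1% formaldehyde, proximity-ligated using BsaI/T4 ligase for 1 h at 37 °C, PCR-amplified and read on an Illumina NextSeq500. Each hexamer's frequency of reads for a factor, divided by the matching frequency for the tag-only sample, gives the binding signal.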
# ELK1 = biological target: T2, ELK1 (Homo sapiens, UniProt P19419 1-428); conditions: protein: recombinant; tags: N-terminal GST; dsDNA, one strand shown
# T2 sequence: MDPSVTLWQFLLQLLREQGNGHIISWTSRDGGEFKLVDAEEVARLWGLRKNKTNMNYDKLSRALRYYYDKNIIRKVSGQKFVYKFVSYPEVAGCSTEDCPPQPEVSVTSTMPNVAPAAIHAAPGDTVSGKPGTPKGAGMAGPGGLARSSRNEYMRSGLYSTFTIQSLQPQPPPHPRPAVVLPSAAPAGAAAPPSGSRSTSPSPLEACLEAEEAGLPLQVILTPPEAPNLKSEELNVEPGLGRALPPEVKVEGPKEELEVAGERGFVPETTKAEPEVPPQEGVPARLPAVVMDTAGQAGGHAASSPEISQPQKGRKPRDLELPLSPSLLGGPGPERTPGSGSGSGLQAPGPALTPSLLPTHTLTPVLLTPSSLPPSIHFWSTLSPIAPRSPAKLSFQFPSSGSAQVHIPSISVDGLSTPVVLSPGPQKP
# In short: as §1
# GABPA = biological target: T3, GABPA (Homo sapiens, UniProt Q06546 1-454); conditions: protein: recombinant; tags: N-terminal GST; dsDNA, one strand shown
# T3 sequence: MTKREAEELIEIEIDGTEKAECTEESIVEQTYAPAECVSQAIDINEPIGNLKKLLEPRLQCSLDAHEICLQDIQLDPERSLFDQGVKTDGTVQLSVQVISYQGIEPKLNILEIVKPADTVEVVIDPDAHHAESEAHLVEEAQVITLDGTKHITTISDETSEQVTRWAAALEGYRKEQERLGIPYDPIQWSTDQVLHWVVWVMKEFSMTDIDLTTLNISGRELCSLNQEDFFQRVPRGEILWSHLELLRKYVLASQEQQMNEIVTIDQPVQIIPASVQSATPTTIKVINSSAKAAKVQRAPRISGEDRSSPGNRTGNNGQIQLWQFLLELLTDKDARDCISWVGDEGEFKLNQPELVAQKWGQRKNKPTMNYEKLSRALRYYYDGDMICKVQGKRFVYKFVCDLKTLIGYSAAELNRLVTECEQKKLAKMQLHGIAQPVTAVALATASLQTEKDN
# In short: as §1
# ERG = biological target: T4, ERG (Homo sapiens, UniProt P11308 1-479); conditions: protein: recombinant; tags: N-terminal GST; dsDNA, one strand shown
# T4 sequence: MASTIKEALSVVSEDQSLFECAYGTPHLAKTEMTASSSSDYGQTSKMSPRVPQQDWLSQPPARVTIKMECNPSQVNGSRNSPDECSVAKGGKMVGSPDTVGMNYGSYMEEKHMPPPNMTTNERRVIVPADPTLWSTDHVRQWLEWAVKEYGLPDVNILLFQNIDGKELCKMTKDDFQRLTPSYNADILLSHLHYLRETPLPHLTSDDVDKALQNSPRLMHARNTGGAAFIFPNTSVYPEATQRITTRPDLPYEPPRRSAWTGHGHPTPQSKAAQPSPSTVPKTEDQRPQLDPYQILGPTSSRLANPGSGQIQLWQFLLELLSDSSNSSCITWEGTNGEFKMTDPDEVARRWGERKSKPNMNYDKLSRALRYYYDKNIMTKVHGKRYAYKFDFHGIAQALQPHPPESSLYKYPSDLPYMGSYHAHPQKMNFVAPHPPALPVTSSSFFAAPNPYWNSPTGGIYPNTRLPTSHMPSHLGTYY
# In short: as §1
# ELF1 = ELF1 (Homo sapiens, UniProt P32519 1-619); conditions: protein: recombinant; tags: N-terminal GST; dsDNA, one strand shown
# In short: as §1
# EHF = biological target: T5, EHF (Homo sapiens, UniProt Q9NZC4 1-300); conditions: protein: recombinant; tags: N-terminal GST; dsDNA, one strand shown
# T5 sequence: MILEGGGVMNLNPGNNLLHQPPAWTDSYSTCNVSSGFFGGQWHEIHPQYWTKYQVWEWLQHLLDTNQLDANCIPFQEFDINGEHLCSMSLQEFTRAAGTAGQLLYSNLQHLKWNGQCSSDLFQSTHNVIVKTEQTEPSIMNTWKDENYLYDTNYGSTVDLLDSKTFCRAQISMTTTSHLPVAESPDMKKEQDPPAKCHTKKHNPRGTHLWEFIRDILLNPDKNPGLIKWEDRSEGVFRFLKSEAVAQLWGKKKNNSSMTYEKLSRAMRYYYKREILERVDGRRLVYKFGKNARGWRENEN
# In short: as §1
# SPI1 = SPI1 (Homo sapiens, UniProt P17947 1-270); conditions: protein: recombinant; tags: N-terminal GST; dsDNA, one strand shown
# In short: as §1
# SPIB = SPIB (Homo sapiens, UniProt Q01892 1-262); conditions: protein: recombinant; tags: N-terminal GST; dsDNA, one strand shown
# In short: as §1
# ELK3 = biological target: T6, ELK3 (Homo sapiens, UniProt P41970 1-407); conditions: protein: recombinant; tags: N-terminal GST; dsDNA, one strand shown
# T6 sequence: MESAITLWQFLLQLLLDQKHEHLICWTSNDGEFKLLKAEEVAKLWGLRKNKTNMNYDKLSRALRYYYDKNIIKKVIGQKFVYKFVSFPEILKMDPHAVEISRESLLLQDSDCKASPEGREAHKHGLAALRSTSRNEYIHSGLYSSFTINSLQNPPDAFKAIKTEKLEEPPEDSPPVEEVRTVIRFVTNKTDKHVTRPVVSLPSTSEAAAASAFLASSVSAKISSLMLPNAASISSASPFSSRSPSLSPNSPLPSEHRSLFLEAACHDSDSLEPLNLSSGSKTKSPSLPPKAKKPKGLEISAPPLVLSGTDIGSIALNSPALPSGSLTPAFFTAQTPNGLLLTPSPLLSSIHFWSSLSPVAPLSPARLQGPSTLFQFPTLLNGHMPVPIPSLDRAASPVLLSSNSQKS
# In short: as §1
# FEV = biological target: T7, FEV (Homo sapiens, UniProt Q99581 1-238); conditions: protein: recombinant; tags: N-terminal GST; dsDNA, one strand shown
# T7 sequence: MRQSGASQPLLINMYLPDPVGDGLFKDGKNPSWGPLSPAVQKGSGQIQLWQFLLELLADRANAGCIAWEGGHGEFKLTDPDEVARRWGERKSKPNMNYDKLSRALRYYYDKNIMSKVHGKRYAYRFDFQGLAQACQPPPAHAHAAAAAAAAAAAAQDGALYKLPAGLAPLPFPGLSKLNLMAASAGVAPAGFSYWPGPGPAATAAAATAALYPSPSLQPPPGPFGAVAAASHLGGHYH
# In short: as §1
# ETV5 = ETV5 (Homo sapiens, UniProt P41161 1-510); conditions: protein: recombinant; tags: N-terminal GST; dsDNA, one strand shown
# In short: as §1
# HSF1 = HSF1 (Homo sapiens, UniProt Q00613 1-529); conditions: protein: recombinant; tags: N-terminal GST; chain copies: 3; dsDNA, one strand shown
# In short: as §1
# SPIC = biological target: T8, SPIC (Homo sapiens, UniProt Q8N5J4 1-248); conditions: protein: recombinant; tags: N-terminal GST; dsDNA, one strand shown
# T8 sequence: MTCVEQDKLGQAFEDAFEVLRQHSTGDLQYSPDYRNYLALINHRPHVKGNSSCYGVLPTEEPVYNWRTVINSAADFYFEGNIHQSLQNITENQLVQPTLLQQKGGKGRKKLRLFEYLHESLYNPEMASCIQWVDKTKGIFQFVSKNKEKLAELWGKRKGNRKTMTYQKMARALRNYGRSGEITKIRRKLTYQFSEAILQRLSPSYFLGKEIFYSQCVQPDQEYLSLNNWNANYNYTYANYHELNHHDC
# In short: as §1
# ELF4 = ELF4 (Homo sapiens, UniProt Q99607 1-663); conditions: protein: recombinant; tags: N-terminal GST; dsDNA, one strand shown
# In short: as §1
# ELK4 = biological target: T9, ELK4 (Homo sapiens, UniProt P28324-2 1-405); conditions: protein: recombinant; tags: N-terminal GST; dsDNA, one strand shown
# T9 sequence: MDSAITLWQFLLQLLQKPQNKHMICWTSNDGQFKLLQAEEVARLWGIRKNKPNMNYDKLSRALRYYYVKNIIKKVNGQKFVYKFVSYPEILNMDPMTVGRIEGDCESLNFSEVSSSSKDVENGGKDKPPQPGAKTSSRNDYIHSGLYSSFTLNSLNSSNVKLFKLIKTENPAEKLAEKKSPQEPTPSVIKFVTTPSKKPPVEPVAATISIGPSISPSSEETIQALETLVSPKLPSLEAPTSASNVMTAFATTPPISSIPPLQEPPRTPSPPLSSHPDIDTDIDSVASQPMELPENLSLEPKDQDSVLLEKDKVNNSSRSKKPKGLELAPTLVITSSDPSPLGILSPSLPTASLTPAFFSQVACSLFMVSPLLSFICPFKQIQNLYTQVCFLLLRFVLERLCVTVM
# In short: as §1
# ETV2 = biological target: T10, ETV2 (Homo sapiens, UniProt O00321 1-342); conditions: protein: recombinant; tags: N-terminal GST; dsDNA, one strand shown
# T10 sequence: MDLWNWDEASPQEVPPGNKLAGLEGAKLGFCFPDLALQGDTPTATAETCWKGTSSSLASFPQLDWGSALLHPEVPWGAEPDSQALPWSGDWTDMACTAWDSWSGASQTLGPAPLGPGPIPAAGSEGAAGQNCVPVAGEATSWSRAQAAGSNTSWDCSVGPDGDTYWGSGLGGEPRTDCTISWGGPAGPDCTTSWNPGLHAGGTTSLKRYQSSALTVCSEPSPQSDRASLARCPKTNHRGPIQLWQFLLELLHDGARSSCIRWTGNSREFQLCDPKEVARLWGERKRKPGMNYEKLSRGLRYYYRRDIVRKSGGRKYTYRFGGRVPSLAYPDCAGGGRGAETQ
# In short: as §1
# ELF3 = biological target: T11, ELF3 (Homo sapiens, UniProt P78545 1-371); conditions: protein: recombinant; tags: N-terminal GST; dsDNA, one strand shown
# T11 sequence: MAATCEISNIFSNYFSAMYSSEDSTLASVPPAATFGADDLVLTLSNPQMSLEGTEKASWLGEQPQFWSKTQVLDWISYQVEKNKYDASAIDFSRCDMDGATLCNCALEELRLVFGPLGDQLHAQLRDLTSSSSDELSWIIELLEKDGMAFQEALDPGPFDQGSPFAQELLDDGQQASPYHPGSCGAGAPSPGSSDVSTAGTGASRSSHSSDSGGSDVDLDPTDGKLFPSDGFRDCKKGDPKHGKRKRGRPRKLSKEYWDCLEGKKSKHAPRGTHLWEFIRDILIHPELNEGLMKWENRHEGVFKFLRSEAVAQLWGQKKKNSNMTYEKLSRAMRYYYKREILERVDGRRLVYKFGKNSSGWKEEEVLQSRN
# In short: as §1
# CRX = CRX (Homo sapiens, UniProt O43186 1-299); conditions: protein: recombinant; tags: N-terminal GST; dsDNA, one strand shown
# In short: as §1
# ETV1 = ETV1 (Homo sapiens, UniProt P50549 1-477); conditions: protein: recombinant; tags: N-terminal GST; dsDNA, one strand shown
# In short: as §1
# Sequence of ELF1 (P32519 whole entry): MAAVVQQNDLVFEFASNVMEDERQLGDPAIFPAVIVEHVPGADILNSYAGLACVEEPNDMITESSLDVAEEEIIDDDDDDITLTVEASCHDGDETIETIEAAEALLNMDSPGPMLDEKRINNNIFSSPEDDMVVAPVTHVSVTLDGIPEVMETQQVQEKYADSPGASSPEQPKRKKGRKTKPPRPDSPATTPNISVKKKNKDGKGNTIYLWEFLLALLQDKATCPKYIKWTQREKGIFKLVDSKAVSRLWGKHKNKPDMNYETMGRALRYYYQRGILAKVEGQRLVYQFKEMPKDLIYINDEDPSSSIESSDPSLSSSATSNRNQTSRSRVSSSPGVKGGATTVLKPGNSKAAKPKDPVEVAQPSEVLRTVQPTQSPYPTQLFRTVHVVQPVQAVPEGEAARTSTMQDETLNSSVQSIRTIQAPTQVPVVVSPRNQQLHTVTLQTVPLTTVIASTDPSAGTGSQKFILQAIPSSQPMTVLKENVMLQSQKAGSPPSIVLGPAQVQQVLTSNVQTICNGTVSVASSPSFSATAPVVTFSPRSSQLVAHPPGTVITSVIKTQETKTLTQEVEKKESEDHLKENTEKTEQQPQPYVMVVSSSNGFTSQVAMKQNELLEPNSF
# Sequence of HSF1 (Q00613 whole entry): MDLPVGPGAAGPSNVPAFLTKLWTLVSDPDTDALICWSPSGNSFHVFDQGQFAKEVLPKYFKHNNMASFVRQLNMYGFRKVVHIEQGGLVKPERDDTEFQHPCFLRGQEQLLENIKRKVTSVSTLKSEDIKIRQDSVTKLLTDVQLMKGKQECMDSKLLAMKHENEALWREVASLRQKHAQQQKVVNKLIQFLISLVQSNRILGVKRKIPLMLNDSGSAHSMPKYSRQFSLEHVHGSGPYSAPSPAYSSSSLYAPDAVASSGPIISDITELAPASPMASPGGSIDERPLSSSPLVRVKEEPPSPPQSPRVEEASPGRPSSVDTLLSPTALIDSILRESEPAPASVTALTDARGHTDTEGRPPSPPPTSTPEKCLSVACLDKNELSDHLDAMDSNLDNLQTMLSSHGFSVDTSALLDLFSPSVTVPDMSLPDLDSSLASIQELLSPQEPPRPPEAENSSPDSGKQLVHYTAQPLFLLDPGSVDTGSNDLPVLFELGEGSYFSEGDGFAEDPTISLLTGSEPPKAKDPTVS
# Sequence of ETV1 (P50549 whole entry): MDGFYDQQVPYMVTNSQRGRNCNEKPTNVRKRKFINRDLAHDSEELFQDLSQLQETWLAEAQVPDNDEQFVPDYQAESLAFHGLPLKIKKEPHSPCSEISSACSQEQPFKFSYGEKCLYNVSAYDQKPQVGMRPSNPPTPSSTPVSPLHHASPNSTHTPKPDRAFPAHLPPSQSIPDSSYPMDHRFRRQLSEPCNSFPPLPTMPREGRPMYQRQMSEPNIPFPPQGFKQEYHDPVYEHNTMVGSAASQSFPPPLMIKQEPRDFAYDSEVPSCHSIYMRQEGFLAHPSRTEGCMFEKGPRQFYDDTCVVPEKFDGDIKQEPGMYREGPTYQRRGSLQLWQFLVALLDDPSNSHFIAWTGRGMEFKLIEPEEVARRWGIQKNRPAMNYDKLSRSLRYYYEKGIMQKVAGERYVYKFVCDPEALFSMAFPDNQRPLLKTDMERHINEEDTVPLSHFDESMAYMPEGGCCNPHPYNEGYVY
# Sequence of CRX (O43186 whole entry): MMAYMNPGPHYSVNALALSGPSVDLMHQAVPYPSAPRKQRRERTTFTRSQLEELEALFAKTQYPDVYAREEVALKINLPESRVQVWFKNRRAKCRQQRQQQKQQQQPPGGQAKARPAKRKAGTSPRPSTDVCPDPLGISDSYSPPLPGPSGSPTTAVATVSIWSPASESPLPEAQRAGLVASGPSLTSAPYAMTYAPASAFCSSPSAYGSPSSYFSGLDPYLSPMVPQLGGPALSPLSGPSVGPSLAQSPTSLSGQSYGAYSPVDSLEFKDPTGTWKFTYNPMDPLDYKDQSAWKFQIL
# Sequence of ELF4 (Q99607 whole entry): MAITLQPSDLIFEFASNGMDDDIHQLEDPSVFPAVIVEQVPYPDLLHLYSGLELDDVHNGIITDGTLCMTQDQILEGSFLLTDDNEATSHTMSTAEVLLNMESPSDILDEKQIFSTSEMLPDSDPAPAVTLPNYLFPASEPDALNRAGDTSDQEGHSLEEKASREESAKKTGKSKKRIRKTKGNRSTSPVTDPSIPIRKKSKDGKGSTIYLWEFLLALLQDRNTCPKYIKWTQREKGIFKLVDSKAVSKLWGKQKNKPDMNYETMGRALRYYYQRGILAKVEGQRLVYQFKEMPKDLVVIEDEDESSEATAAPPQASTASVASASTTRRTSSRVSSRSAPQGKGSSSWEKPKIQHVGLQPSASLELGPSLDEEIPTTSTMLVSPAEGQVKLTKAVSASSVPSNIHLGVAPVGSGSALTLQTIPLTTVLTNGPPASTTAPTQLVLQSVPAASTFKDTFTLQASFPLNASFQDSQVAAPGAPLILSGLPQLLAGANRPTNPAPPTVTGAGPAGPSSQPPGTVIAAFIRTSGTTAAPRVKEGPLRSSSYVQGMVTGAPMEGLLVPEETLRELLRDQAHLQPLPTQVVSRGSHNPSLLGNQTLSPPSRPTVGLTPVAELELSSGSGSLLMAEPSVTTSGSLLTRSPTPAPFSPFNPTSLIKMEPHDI
# Sequence of SPIB (Q01892 whole entry): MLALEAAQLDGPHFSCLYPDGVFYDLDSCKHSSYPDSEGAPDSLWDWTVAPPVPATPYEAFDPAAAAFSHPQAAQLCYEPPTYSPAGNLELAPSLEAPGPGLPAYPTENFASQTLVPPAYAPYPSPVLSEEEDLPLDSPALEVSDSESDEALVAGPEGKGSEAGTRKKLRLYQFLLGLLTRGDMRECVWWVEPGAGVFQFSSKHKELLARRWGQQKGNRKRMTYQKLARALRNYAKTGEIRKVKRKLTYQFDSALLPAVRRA
# Sequence of ETV5 (P41161 whole entry): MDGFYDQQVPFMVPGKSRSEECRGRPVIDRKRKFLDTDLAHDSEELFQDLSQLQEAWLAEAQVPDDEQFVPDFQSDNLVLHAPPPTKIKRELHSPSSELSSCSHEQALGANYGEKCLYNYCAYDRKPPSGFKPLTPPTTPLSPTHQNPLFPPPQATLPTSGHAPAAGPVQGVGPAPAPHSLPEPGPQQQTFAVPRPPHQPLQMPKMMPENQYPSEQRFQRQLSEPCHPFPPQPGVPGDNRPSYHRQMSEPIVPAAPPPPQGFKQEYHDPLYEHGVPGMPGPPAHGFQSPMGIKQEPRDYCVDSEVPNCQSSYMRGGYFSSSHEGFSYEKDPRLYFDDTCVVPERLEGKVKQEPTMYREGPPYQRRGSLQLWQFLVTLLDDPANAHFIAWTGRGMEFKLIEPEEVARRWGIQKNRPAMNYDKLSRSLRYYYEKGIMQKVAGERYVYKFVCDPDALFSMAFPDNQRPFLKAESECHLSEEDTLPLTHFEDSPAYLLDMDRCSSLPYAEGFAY
sequence,measurement,setting,value
TATGAT,binding signal,FLI1,"1.21 fold enrichment (6-mer frequency, TF over GST control)"
same,binding signal,ELK1,"1.18 fold enrichment (6-mer frequency, TF over GST control)"
same,binding signal,GABPA,"1.22 fold enrichment (6-mer frequency, TF over GST control)"
same,binding signal,ERG,"1.2 fold enrichment (6-mer frequency, TF over GST control)"
same,binding signal,ELF1,"1.24 fold enrichment (6-mer frequency, TF over GST control)"
same,binding signal,EHF,"1.27 fold enrichment (6-mer frequency, TF over GST control)"
same,binding signal,SPI1,"1.18 fold enrichment (6-mer frequency, TF over GST control)"
same,binding signal,SPIB,"1.23 fold enrichment (6-mer frequency, TF over GST control)"
same,binding signal,ELK3,"1.23 fold enrichment (6-mer frequency, TF over GST control)"
same,binding signal,FEV,"1.16 fold enrichment (6-mer frequency, TF over GST control)"
same,binding signal,ETV5,"1.24 fold enrichment (6-mer frequency, TF over GST control)"
same,binding signal,HSF1,"1.31 fold enrichment (6-mer frequency, TF over GST control)"
same,binding signal,SPIC,"1.29 fold enrichment (6-mer frequency, TF over GST control)"
same,binding signal,ELF4,"1.12 fold enrichment (6-mer frequency, TF over GST control)"
same,binding signal,ELK4,"1.25 fold enrichment (6-mer frequency, TF over GST control)"
same,binding signal,ETV2,"1.27 fold enrichment (6-mer frequency, TF over GST control)"
same,binding signal,ELF3,"1.09 fold enrichment (6-mer frequency, TF over GST control)"
same,binding signal,CRX,"1.5 fold enrichment (6-mer frequency, TF over GST control)"
same,binding signal,ETV1,"1.17 fold enrichment (6-mer frequency, TF over GST control)"
